Inconclusive results are not listed. Active and inactive are the calls of the source. The call rests on the fitted dose curve; in most records, active means well fitted activation curve with a large enough effect in the repeat runs; inconclusive means weak or mixed curves; inactive means flat fitted curve, though single readings scatter.
On the % scale 0 is the no-effect control and ±100 the full control effect.

A short description of this assay: A CellTox Green Cytotoxicity Assay to monitor cytotoxicity in HEK293 cells - 8 hour (AID 1224884). Further: nearly all actives have a fitted effect of over 35% in size. As to conditions: CellTox Green fluorescence; series mostly up to 76.8 µM; cytotoxicity increase: at the top concentration. The method in brief: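 Dead-cell fluorescence measured kinetically: asymmetric cyanine dye, HEK293, 600 cells/well, 5 h settle, 23 nL cpd/DMSO, 37 C, reads 0–40 h every 8 h.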
Take `CCCCN(CCCC)CCCC`: the outcome was inactive.
As to `CCOC(=O)NNc1nncc2ccccc12`, the compound was classed as inactive.
In the case of `C[Si](O[Si](C)(C)C)O[Si](C)(C)C`, the compound was classed as inactive.
With `N[C@@H](Cc1cc(I)c(Oc2cc(I)c(O)c(I)c2)c(I)c1)C(=O)O`, the call was inactive.
For the compound `O=C(O)c1ccccc1C(c1ccc(O)cc1)c1ccc(O)cc1`, the call was inactive.
In the case of `CCCCCCCCC/C=C/CC1CC(=O)OC1=O` (stereo not given), the call was inactive.
`C#C[C@]1(O)CC[C@H]2[C@@H]3CCC4=CC(=O)CC[C@@H]4[C@H]3CC[C@@]21C`: the compound was classed as inactive.
`CCCCCC(N)=O`: the call was inactive.
On the same count and under the same terms, then `O=C(O)c1ccc(C(=O)O)cc1`, with “inactive”; and `CC1CCC(C(C)C)C(O)C1` (stereo not given), with “inactive”; and `CC1CCC2CC1C2(C)C` (stereo not given), with “inactive”.
With `CSCCC=O`, the compound was called inactive.
Still for that read-out and setting: the same measure for `OCCOCCOCCO`: “inactive”; for `O=c1[nH]nnc2ccccc12`: “inactive”.
As to `CC(=O)CC(=O)Nc1ccccc1C`, the “cytotoxicity increase” value is -20.7% (inactive).
As to `CN(C)CCC(c1ccccc1)c1ccccn1` (stereo not given), the outcome was inactive.
Regarding `CCCCCC/C(C=O)=C\c1ccccc1`, the “cytotoxicity increase” value is -2.4% (inactive).
Take `Nc1ccccc1[N+](=O)[O-]`: the result was inactive.
Still for that read-out and setting: the same measure for `C=C(C)C(=O)O[C@H]1C[C@@H]2CC[C@@]1(C)C2(C)C`: “inactive”; for `OCC(CO)(CBr)CBr`: “inactive”; for `CC(=O)Nc1ccccc1`: “inactive”.
Turning to `CCCCOC(=O)COc1ccc(Cl)cc1Cl`, the call was inactive.
On to `CCCCC(CC)COC(=O)CCCCC(=O)OCC(CC)CCCC` (stereo not given), for which the result was inactive.
Take `C[C@H]1C[C@H]2[C@@H]3CCC4=CC(=O)C=C[C@]4(C)[C@@]3(F)[C@@H](O)C[C@]2(C)[C@@]1(O)C(=O)CO`: the result was inactive.
For `O=P(OC(CCl)CCl)(OC(CCl)CCl)OC(CCl)CCl`, the call was inactive.

Source of the values: PubChem BioAssay (Tox21).
